Measurements as given in PubChem BioAssay.
Results with a measured potency or affinity are listed apart. Results filed as inconclusive are left out. Calls of active or inactive are those of the source. Unless noted, no rule for the calls is given here.

Legend:
[1] = RMG-1 ovarian cancer cell viability loss – cherry-pick, dose response (AID 687029;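 active = signal drop whose fitted half-maximal concentration is at most twice the top valid dose, in every test run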;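 also: cells exposed to compound for 96 hours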); conditions: RMG-1 viability, CellTiterGlo ATP luminescence, 96 h; series mostly up to 35 µM
[2] = IOSE-T80 viability loss, PAX8-independent line – cell-based, cherry-pick, selectivity assay for PAX8 inhibitor project, dose response (AID 687032;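 active = fitted half-maximal concentration for viability loss no higher than twice the top valid dose, in every repeat run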;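 also: cells exposed to compound for 96 h before reading; 0% = neutral control wells and -100% = 2 µM mitoxantrone kill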); conditions: CellTiterGlo ATP luminescence, 96 h; series mostly up to 35 µM
[3] = CMV-driven luciferase expression suppression in HEK293 – cell-based, luminescence, dry powder, counter-screen for Pax8 inhibitor project, dose response (AID 743020;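 active = signal-lowering compounds whose fitted half-maximal concentration is at or below twice the top tested dose in every run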;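 also: HEK293 cells stably expressing the CMV luciferase reporter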); conditions: HEK293 CMV-luciferase reporter, SteadyGlo luminescence, 24 h; series mostly up to 35 µM
[4] = general cell-killing toxicity readout – plate reader, dry powder samples, cytotoxicity control for PAX8 inhibitor project, dose response (AID 743021); conditions: cell line, non-specific cytotoxicity counter-screen; series mostly up to 35 µM
[5] = toxicity toward immortalized ovarian surface epithelium – cell-based, plate reader, dry powder samples, cytotoxicity control for PAX8 inhibitor project, dose response (AID 743045); conditions: IOSE-T80 ovarian epithelial cells; series mostly up to 35 µM;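 also: 0% = neutral control median and -100% = positive control median; more negative values mean more cell killing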
[6] = A2780 cell killing – plate reader, dry powder samples, cytotoxicity control, dose response (AID 743046); conditions: A2780 ovarian cancer cytotoxicity; series mostly up to 35 µM;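 also: 0% = neutral control wells and -100% = cytotoxic reference compound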
[7] = OVCAR8 cell viability loss – plate reader, dry powder samples, PAX8 project, dose response (AID 743197); conditions: series mostly up to 35 µM
[8] = IGROV1 cell killing – plate reader, dry powder samples, PAX8 inhibitor project, dose response (AID 743043); conditions: IGROV1 ovarian cancer cell cytotoxicity; series mostly up to 35 µM;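 also: more negative means fewer viable cells or more cytotoxicity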
[9] = OVCAR-3 cell viability loss – plate reader, dry powder samples, PAX8 inhibitor project, dose response (AID 743044); conditions: NIH:OVCAR-3 ovarian cancer cell viability; max activity: at 35 µM, stronger effect = lower value unless noted; series mostly up to 50 µM
[10] = toxicity toward HepG2 liver cells – cell-based, plate reader, cherry-pick, antagonist series, cytotoxicity control, dose response (AID 743416); conditions: series mostly up to 26 µM;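 also: 0% = neutral control wells and -100% = positive control wells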

Measured: max activity

C[C@H](CO)N1C[C@H](C)[C@@H](CN(C)Cc2ccccc2)Oc2ccc(NC(=O)Nc3ccc(C(F)(F)F)cc3)cc2CC1=O
inactive: [1] | [2] | [3] | [4] | [5] | [6] | [7]

C[C@H]1CCCCO[C@H](CN(C)Cc2ccc(C(F)(F)F)cc2)[C@@H](C)CN([C@@H](C)CO)C(=O)c2cc(NC(=O)Cc3ccccc3)ccc2O1
inactive: [1] | [2] | [3] | [4] | [5] | [6]

C[C@H]1CCCCO[C@@H](CN(C)Cc2ccccc2)[C@@H](C)CN([C@@H](C)CO)C(=O)c2cc(NC(=O)Nc3ccc(C(F)(F)F)cc3)ccc2O1
inactive: [1] | [2] | [3] | [4] | [5] | [6]

Cc1ccc(S(=O)(=O)N(C)C[C@H]2Oc3cc(C#Cc4ccncc4)ccc3S(=O)(=O)N([C@@H](C)CO)C[C@H]2C)cc1
inactive: [1] | [2] | [3] | [4] | [6]

O=C(c1ccccc1F)N1CC(=O)N2[C@@H](CO)[C@@H](c3ccc(C#Cc4ccc(F)cc4)cc3)[C@@H]2C1
inactive: [1] | [2] | [3] | [4] | [5] | [6]

C[C@@H]1CN([C@@H](C)CO)C(=O)Cc2cc(NC(=O)Nc3ccc4c(c3)OCO4)ccc2O[C@H]1CN(C)CC1CCCCC1
inactive: [1] | [2] | [3] | [4] | [5] | [6] | [7]

O=C(Nc1cccc(F)c1)N1CCCCN2[C@@H](CO)[C@@H](c3ccc(C#Cc4ccccc4)cc3)[C@@H]2C1
inactive: [1] | [2] | [3] | [4] | [5] | [6]

C[C@@H]1CN([C@@H](C)CO)S(=O)(=O)c2ccc(C#C[C@@H](C)O)cc2O[C@H]1CN(C)Cc1ccc(-c2ccccc2)cc1
inactive: [1] | [2] | [3] | [4] | [5] | [6] | [7]

Cc1ccc(S(=O)(=O)Nc2ccc3c(c2)C(=O)N([C@H](C)CO)C[C@@H](C)[C@@H](CN(C)Cc2ccc(C(F)(F)F)cc2)OCCCC[C@@H](C)O3)cc1
inactive: [1] | [2] | [3] | [4] | [6]

O=C1CN(S(=O)(=O)Cc2ccccc2)C[C@@H]2[C@H](c3ccc(C#Cc4ccc(F)cc4)cc3)[C@H](CO)N12
inactive: [1] | [2] | [3] | [4] | [5] | [7]

CCCC#Cc1ccc([C@@H]2[C@H](CO)N3CCCCN(S(=O)(=O)Cc4ccccc4)C[C@@H]23)cc1
inactive: [1] | [2] | [3] | [4] | [5] | [6] | [7]

C[C@H](CO)N1C[C@H](C)[C@H](CN(C)S(=O)(=O)c2ccc(Cl)cc2)OCc2ccccc2-c2c(n(C)c3ccccc23)C1=O
inactive: [1] | [2] | [3] | [4] | [5] | [6]

COc1cccc(S(=O)(=O)N2CC[C@@H]3[C@@H](CO)Nc4ccc(-c5ccccc5OC)cc4[C@@H]32)c1
inactive: [1] | [2] | [3] | [4] | [6]

C[C@H](CO)N1C[C@H](C)[C@H](CN(C)Cc2ccc(C(F)(F)F)cc2)OCCCC[C@H](C)Oc2ccc(NC(=O)Nc3ccc4c(c3)OCO4)cc2C1=O
inactive: [1] | [2] | [3] | [4] | [5] | [6] | [7]

O=C(C[C@H]1C[C@@H]2c3cc(NC(=O)Nc4ccc(C(F)(F)F)cc4)ccc3O[C@@H]2[C@@H](CO)O1)NCc1ccc(Cl)cc1
inactive: [1] | [2] | [3] | [4] | [5] | [6] | [7]

Cc1cccc(S(=O)(=O)N2CCCCN3[C@H](CO)[C@H](c4ccc(C#CC(C)C)cc4)[C@H]3C2)c1
inactive: [1] | [2] | [3] | [4] | [6]

COc1ccccc1NC(=O)N1CCCCN2[C@@H](CO)[C@@H](c3ccc(-c4cccc(C)c4)cc3)[C@@H]2C1
inactive: [1] | [2] | [3] | [4] | [6]

COc1ccccc1S(=O)(=O)N(C)C[C@H]1Oc2cc(C#CCC3CCCC3)ccc2S(=O)(=O)N([C@@H](C)CO)C[C@@H]1C
inactive: [1] | [2] | [3] | [4] | [5] | [7]

Cc1ccccc1S(=O)(=O)N1C[C@@H]2N[C@H](C1)C2c1ccc(-c2cccc(C#N)c2)cc1 (stereo partly specified)
inactive: [1] | [2] | [3] | [4] | [6]

C[C@H]1CCCCO[C@@H](CN(C)Cc2ccc(C(F)(F)F)cc2)[C@@H](C)CN([C@@H](C)CO)C(=O)c2cc(NS(=O)(=O)c3ccc(F)cc3)ccc2O1
inactive: [1] | [2] | [3] | [4] | [5] | [6]

COc1cccc(-c2ccc3c(c2)[C@@H]2[C@@H](CCN2S(=O)(=O)c2ccccc2OC)[C@H](CO)N3C)c1
inactive: [1] | [2] | [3] | [4] | [5] | [6]

O=C(NC1CCCCC1)N1C[C@@H]2N[C@H](C1)C2c1ccc(-c2ccc(F)cc2)cc1 (stereo partly specified)
inactive: [1] | [2] | [3] | [4] | [6]

Cc1ccc(S(=O)(=O)Nc2ccc3c(c2)CC(=O)N([C@@H](C)CO)C[C@@H](C)[C@H](CN(C)Cc2ccc(Cl)c(Cl)c2)O3)cc1
inactive: [1] | [2] | [3] | [4] | [5] | [6] | [7]

COc1cccc(S(=O)(=O)Nc2ccc3c(c2)[C@@H]2C[C@@H](CC(=O)NCc4ccc(Cl)cc4)O[C@@H](CO)[C@@H]2O3)c1
inactive: [1] | [2] | [3] | [4] | [5] | [6] | [7]

COc1ccc(S(=O)(=O)Nc2ccc3c(c2)C(=O)N([C@H](C)CO)C[C@@H](C)[C@H](CN(C)S(=O)(=O)c2ccc(Cl)cc2)OCCCC[C@H](C)O3)cc1
inactive: [1] | [2] | [3] | [4] | [5] | [6]

CC(C)CC#Cc1ccc2c(c1)O[C@H](CN(C)S(=O)(=O)c1ccc(F)cc1)[C@H](C)CN([C@H](C)CO)S2(=O)=O
inactive: [1] | [2] | [3] | [8] | [5] | [6]

COc1ccc(CN(C)C[C@@H]2OCCCC[C@H](C)Oc3ccc(NS(=O)(=O)c4ccc(C)cc4)cc3C(=O)N([C@H](C)CO)C[C@H]2C)cc1
inactive: [1] | [2] | [3] | [8] | [9] -36% | [5] | [6]

O=C(Nc1ccc(F)cc1)N1C[C@@H]2N[C@H](C1)C2c1ccc(/C=C/c2ccccc2)cc1 (stereo partly specified)
inactive: [1] | [2] | [3] | [8] | [9] -17.6% | [5] | [6]

C[C@H](CO)N1C[C@H](C)[C@@H](CN(C)Cc2ccc(C(F)(F)F)cc2)Oc2ccc(NS(=O)(=O)c3ccccc3)cc2CC1=O
inactive: [1] | [2] | [3] | [8] | [5]

COc1ccc(S(=O)(=O)N(C)C[C@H]2Oc3c(NC(=O)Nc4ccc(C(F)(F)F)cc4)cccc3C(=O)N([C@@H](C)CO)C[C@H]2C)cc1
inactive: [1] | [2] | [3] | [8] | [5] | [6] | [7]

COc1cccc(C#Cc2ccc([C@@H]3[C@@H](C#N)N(C(=O)C4CCCCC4)[C@H]3CO)cc2)c1
inactive: [1] | [2] | [3] | [8] | [9] 22.8% [at 1 µM, stronger effect = lower value] | [5] | [6]

CN(C)CC(=O)N1CCCCN2[C@H](CO)[C@H](c3ccc(/C=C/c4ccccc4)cc3)[C@H]2C1
inactive: [1] | [2] | [3] | [8] | [5] | [6]

Cc1cccc(-c2ccc([C@H]3[C@H]4CN(S(=O)(=O)c5cccc(C)c5)CCCCN4[C@H]3CO)cc2)c1
inactive: [1] | [2] | [3] | [8] | [5] | [6]

C[C@H](CO)N1C[C@H](C)[C@H](CN(C)C(=O)[C@H](Cc2ccccc2)N(C)C)OCc2ccccc2-c2c(n(C)c3ccccc23)C1=O
inactive: [1] | [2] | [3] | [8] | [5] | [7]

CCCC#Cc1ccc([C@@H]2[C@@H](C#N)N(S(=O)(=O)c3cccc(F)c3)[C@H]2CO)cc1
inactive: [1] | [2] | [3] | [8] | [9] -20.5% [at 0.5 µM, stronger effect = lower value] | [5] | [6]

N#C[C@H]1[C@@H](c2ccc(C#CC3CCCCC3)cc2)[C@@H](CO)N1S(=O)(=O)c1ccccc1
inactive: [1] | [2] | [3] | [8] | [5] | [6] | [7]

COc1ccc(-c2csc3ncnc(Sc4nnnn4C)c23)cc1
inactive: [1] | [2] | [3] | [4] | [10]

C[C@@H]1CCCCO[C@@H](CN(C)C(=O)c2ccccc2)[C@@H](C)CN([C@@H](C)CO)C(=O)c2cc(NC(=O)Nc3ccc(C(F)(F)F)cc3)ccc2O1
inactive: [1] | [2] | [3] | [8] | [5] | [6]

C[C@@H]1CCCCO[C@H](CN(C)C(=O)NC2CCCCC2)[C@H](C)CN([C@@H](C)CO)C(=O)c2cc(NS(=O)(=O)c3ccc(Cl)cc3)ccc2O1
inactive: [1] | [2] | [3] | [8] | [9] -10.9% [at 0.26 µM, stronger effect = lower value] | [5] | [6] | [7]
